This is an account of results in PubChem BioAssay.

Results filed as inconclusive are left out. Calls of active or inactive are those of the source.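 Rule for the calls, unless noted: active = normalized viability below 100% at a tested concentration; inactive = the rest.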

Test [1] is described as follows: ovarian cancer cell viability with rucaparib, profiling panel, oncology-focused library, rucaparib conditional (AID 1508598). The following applies: patient-derived ovarian cancer cells, CellTiter-Glo viability, 144 h, stronger effect = lower value. In general terms: ATP-based viability assays read luminescence as a measure of living cells.
Test [2] in a line: growth inhibition of DIPG glioma cells, dose response, cell-based, JHH-DIPG-1, MIPE4.0, CellTiter-Glo, qHTS (AID 1347062; cut-off not given, nearly all actives have AC50 up to about 27 µM;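 for AC50: cells exposed to compound for two days before readout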). Conditions: JHH-DIPG-1 viability, CellTiter-Glo ATP luminescence.
Test [3] is described as follows: growth inhibition of DIPG glioma cells, dose response, cell-based, SU-DIPG-XIII, MIPE5.0, CellTiter-Glo, qHTS (AID 1347064; cut-off not given, nearly all actives have AC50 up to about 23 µM). Conditions: SU-DIPG-XIII viability, CellTiter-Glo ATP luminescence.
The nature of test [4]: SU-DIPG-VI glioma cell viability, MIPE4.0 library, CellTiter-Glo luminescence, qHTS (AID 1347066; cut-off not given, nearly all actives have AC50 up to about 30 µM;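 note: cells exposed to compound for 48 hours before readout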). The following applies: CellTiter-Glo ATP luminescence.
Test [5] can be described thus: JHH-DIPG-1 glioma cell viability, MIPE5.0 library, CellTiter-Glo luminescence, qHTS (AID 1347067; cut-off not given, nearly all actives have AC50 up to about 26 µM;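 note: cells exposed to compound for 48 hours before readout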). Conditions: JHH-DIPG-1 glioma viability, CellTiter-Glo ATP luminescence.
Test [6] in a line: SU-DIPG-XXV glioma cell viability, MIPE5.0 library, qHTS (AID 1347068; cut-off not given, nearly all actives have IC50 up to about 30 µM). For orientation: In qHTS, concentration-response curves come from the screen itself.
Test [7] is described as follows: sensitizers of A549 cells to miR-34 induction, primary screen, imaging, A549 dox-inducible miR-34, nuclei and caspase counts (AID 1347080;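 active = compounds whose cell count with miR-34 switched on is under 0.7 times the count with it off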). The following applies: A549 miR-34 inducible, Hoechst nuclei count, 48 h.
Test [8] is described as follows: survival rescue of mitochondrial mutant cells in low glucose, primary screen, MELAS cybrids, Rieske KO mouse fibroblasts, CellTiter-Glo (AID 1508586;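 active = mean z-score across replicates of 1.96 or higher in either the MELAS or the Rieske mutant cell line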;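 note: z relative to plate mean and SD of compound and empty wells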).
Test [9] in a line: growth inhibition of DIPG glioma cells, dose response, cell-based, SU-DIPG-IV, MIPE4.0, CellTiter-Glo, qHTS (AID 1347063; cut-off not given, nearly all actives have AC50 up to about 30 µM;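 note: compound exposure lasted 48 hours before the viability readout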). The following applies: SU-DIPG-IV viability, CellTiter-Glo ATP luminescence.

Take `Fc1cc(-c2cccc3ncc(-c4cnn(C5CCNCC5)c4)nc23)cc(F)c1CN1CCOCC1`: the viability (as a rule, a read-out of living cells in per cent, often relative to untreated cells) in test [1] (at 0.0195 µM, OCI-P5x cells, with rucaparib 20 µM, 100% = cells with rucaparib alone) is 88.8% (active); in test [1] (at 0.0195 µM, OCI-P5x cells, without rucaparib), 91.6% (active); in test [1] (at 0.0781 µM, OCI-C5x cells, with rucaparib 10 µM, 100% = cells with rucaparib alone), 99.8% (active); in test [1] (at 0.0781 µM, OCI-C5x cells, without rucaparib) it was 115% (inactive); in test [1] (at 0.0781 µM, OCI-P5x cells, with rucaparib 20 µM, 100% = cells with rucaparib alone) it was 80.3% (active); in test [1] (at 0.0781 µM, OCI-P5x cells, without rucaparib), 96% (active). The viability in [1] (at 0.313 µM, OCI-C5x cells, with rucaparib 10 µM, 100% = cells with rucaparib alone) is 114% (inactive); in [1] (at 0.313 µM, OCI-C5x cells, without rucaparib), 120% (inactive); in test [1] (at 0.313 µM, OCI-P5x cells, with rucaparib 20 µM, 100% = cells with rucaparib alone) it was 80.6% (active); in test [1] (at 0.313 µM, OCI-P5x cells, without rucaparib), 89.7% (active); in test [1] (at 1.25 µM, OCI-C5x cells, with rucaparib 10 µM, 100% = cells with rucaparib alone), 124% (inactive); in test [1] (at 1.25 µM, OCI-C5x cells, without rucaparib) it was 115% (inactive). Further, the viability in [1] (at 1.25 µM, OCI-P5x cells, with rucaparib 20 µM, 100% = cells with rucaparib alone) was 68.6% (active); in [1] (at 1.25 µM, OCI-P5x cells, without rucaparib) it was 80.5% (active); in [1] (at 5 µM, OCI-C5x cells, with rucaparib 10 µM, 100% = cells with rucaparib alone), 29.6% (active); in test [1] (at 5 µM, OCI-C5x cells, without rucaparib), 15.6% (active); in test [1] (at 5 µM, OCI-P5x cells, with rucaparib 20 µM, 100% = cells with rucaparib alone) it was 17.1% (active); in test [1] (at 5 µM, OCI-P5x cells, without rucaparib), 20.9% (active).
Take `Cc1ccc(-n2[nH]c(C)c(N=Nc3cccc(-c4cccc(C(=O)O)c4)c3O)c2=O)cc1C`: the outcome in test [2], in [3], in test [5] and in test [6] was inactive. Moreover, the AC50 (in general, the midpoint of the concentration-response curve, whichever way the signal moves) in [4] was 10.5 µM (active). Also, the fold change in test [7] (stronger effect = lower value, cell number ratio, induced over uninduced) was 0.913 (inactive); in test [7] (measured here: relative caspase fold change +Dox/-Dox), 1.1. Further, the cell count in [7] (measured here: total cells with miR-34 induction, stronger effect = lower value) was 6690; in test [7] (measured here: total cells without miR-34 induction) it was 7330. Further, the z-score in test [8] (MELAS cybrid survival, CellTiter-Glo 48 h, stronger effect = higher value) is -0.18 (inactive); in [8] (Rieske KO mouse fibroblast survival, CellTiter-Glo 72 h) it was -0.0982.
Consider `COc1cc2c(cc1Cc1cccc(Cl)c1F)c(=O)c(C(=O)O)cn2[C@H](CO)C(C)C`, for which, in test [2], the outcome was inactive. The values for the concentration at half-maximal activity (AC50) in [4] and in test [5] were 20.9 µM (active) and 26.3 µM (active), respectively.
Take `C=CC(=O)Nc1cccc(Nc2nc(NC3CCC(N(C)C)CC3)nc3c2ncn3C(C)C)c1` (centres undefined): the AC50 is 0.187 µM (active) in [2] and 0.0235 µM (active) in test [9].
Consider `C=CC(=O)Nc1cc(NC(=O)c2ccc(C)c(NC(=O)c3ccno3)c2)cc(C(F)(F)F)c1`, for which the values for the AC50 in [2], in test [9] and in test [4] were 16.6 µM (active), 18.7 µM (active) and 16.6 µM (active), respectively.
Turning to `CC(=O)N(C)C1(c2ccccc2)CCN(CCC[C@]2(c3ccc(Cl)c(Cl)c3)CCCN(C(=O)c3ccccc3)C2)CC1`, the AC50 in test [2] was 29.6 µM (active); in test [9], 26.4 µM (active); in test [4], 33.2 µM (active).
Turning to `O=c1[nH]c(=O)n([C@H]2C[C@H](O)[C@@H](CO)O2)cc1/C=C/Br`, the call in test [2], in test [9] and in test [4] was inactive.
Turning to `CC(=O)Nc1sc2c(c1-c1nc3ccccc3s1)CNC2`, the AC50 is 23.5 µM (active) in [2] and 20.9 µM (active) in test [9]. Also, in test [4], the result was inactive.
Consider `CCNC(=O)Nc1ccc(Oc2ncnc(N)c2/C=N/OC)cc1Cl`, for which the molecule was called inactive in [2], in [4] and in test [6].
